# Assay results taken from PubChem BioAssay AID1159580 (chemical genetic matrix, 2015).
# The campaign covered roughly 5,500 compounds. About 2,000 (36%) were called active. Another 18% or so got no clear call; they are omitted. This is one part of the list. Unmarked numbers belong to inactive results. Rule as the data show it: active = normalized growth mostly below about 0.91 (no sharp cut-off); inconclusive = no clear call, values can overlap the other calls; inactive = mostly above about 0.92.
# Experiment: chemical genetic growth profiling, strain panel (AID 1159580);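 also: tested at 20 µM; growth read once vehicle control cultures reached saturation at 30 °C; 1 = growth at the plate median or of vehicle wells; lower values mean less growth of the strain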
# Conditions: growth OD
# [1] = S. cerevisiae deletion strains, locus YDL101C, strain DUN1, hits give low values
# [2] = S. cerevisiae deletion strains, locus YHR030C, strain SLT2, hits give low values
# [3] = S. cerevisiae deletion strains, locus YAL013W, strain DEP1, hits give low values
# [4] = S. cerevisiae deletion strains, locus YBR229C, strain ROT2, hits give low values
# [5] = S. cerevisiae deletion strains, locus YCL061C, strain MRC1, hits give low values
# [6] = S. cerevisiae deletion strains, locus YDL134C, strain PPH21, hits give low values
# [7] = S. cerevisiae deletion strains, locus YDR150W, strain NUM1, hits give low values
# [8] = S. cerevisiae deletion strains, locus YEL061C, strain CIN8, hits give low values
# [9] = S. cerevisiae deletion strains, locus YGR078C, strain PAC10, hits give low values
# [10] = S. cerevisiae deletion strains, locus YHR087W, strain rtc3, hits give low values
# [11] = S. cerevisiae deletion strains, locus YJR043C, strain POL32, hits give low values
# [12] = S. cerevisiae deletion strains, locus YJR075W, strain HOC1, hits give low values
# [13] = S. cerevisiae deletion strains, locus YLR039C, strain RIC1, hits give low values
# [14] = S. cerevisiae deletion strains, locus YLR058C, strain SHM2 (second series), hits give low values
# [15] = S. cerevisiae deletion strains, locus YLR085C, strain ARP6, hits give low values
# [16] = S. cerevisiae deletion strains, locus YLR262C, strain YPT6, hits give low values
# [17] = S. cerevisiae deletion strains, locus YML094W, strain GIM5, hits give low values
# [18] = S. cerevisiae deletion strains, locus YMR219W, strain ESC1, hits give low values
# [19] = S. cerevisiae deletion strains, locus YMR307W, strain GAS1, hits give low values
# [20] = S. cerevisiae deletion strains, locus YNL153C, strain GIM3, hits give low values
# [21] = S. cerevisiae deletion strains, locus YNL298W, strain CLA4 (second series), hits give low values
# [22] = S. cerevisiae deletion strains, locus YNL322C, strain KRE1, hits give low values
# [23] = S. cerevisiae deletion strains, locus YNR030W, strain Alg12, hits give low values
# [24] = S. cerevisiae deletion strains, locus YPL055C, strain LGE1, hits give low values
# [25] = S. cerevisiae deletion strains, locus YPL241C, strain CIN2, hits give low values
# [26] = S. cerevisiae deletion strains, locus YPR135W, strain CTF4, hits give low values
structure (smiles),measurement,setting,value
O=C(Nc1ccc(OC(F)(F)F)cc1)N1CCN(c2nc(-c3ccccc3)ns2)CC1,normalized growth,"S. cerevisiae deletion strains, locus YAR019C, strain CDC15, hits give low values",1
same,normalized growth,"S. cerevisiae deletion strains, locus YBL105C, strain PKC1, hits give low values",1
same,normalized growth,"S. cerevisiae deletion strains, locus YBR135W, strain CKS1, hits give low values",0.992
same,normalized growth,"S. cerevisiae deletion strains, locus YBR136W, strain MEC1, hits give low values",0.992
same,normalized growth,"S. cerevisiae deletion strains, locus YBR160W, strain CDC28, hits give low values",0.991
same,normalized growth,"S. cerevisiae deletion strains, locus YDL017W, strain CDC7, hits give low values",0.992
same,normalized growth,"S. cerevisiae deletion strains, locus YDL028C, strain MPS1, hits give low values",1.01
same,normalized growth,[1],0.97
same,normalized growth,"S. cerevisiae deletion strains, locus YDL108W, strain KIN28, hits give low values",0.998
same,normalized growth,"S. cerevisiae deletion strains, locus YDL132W, strain cdc53, hits give low values",1
same,normalized growth,"S. cerevisiae deletion strains, locus YDL214C, strain PRR2, hits give low values",0.802
same,normalized growth,"S. cerevisiae deletion strains, locus YDR052C, strain DBF4, hits give low values",0.992
same,normalized growth,"S. cerevisiae deletion strains, locus YDR054C, strain cdc34, hits give low values",1
same,normalized growth,"S. cerevisiae deletion strains, locus YDR226W, strain ADK1, hits give low values",0.995
same,normalized growth,"S. cerevisiae deletion strains, locus YDR477W, strain SNF1, hits give low values",0.957
same,normalized growth,"S. cerevisiae deletion strains, locus YER123W, strain YCK3, hits give low values",0.861
same,normalized growth,"S. cerevisiae deletion strains, locus YER133W, strain GLC7, hits give low values",0.97
same,normalized growth,"S. cerevisiae deletion strains, locus YFL009W, strain cdc4, hits give low values",0.991
same,normalized growth,"S. cerevisiae deletion strains, locus YFL029C, strain CAK1, hits give low values",0.989
same,normalized growth,"S. cerevisiae deletion strains, locus YFR003C, strain YPI1, hits give low values",0.98
same,normalized growth,"S. cerevisiae deletion strains, locus YFR019W, strain FAB1, hits give low values",0.924
same,normalized growth,"S. cerevisiae deletion strains, locus YFR028C, strain CDC14, hits give low values",0.997
same,normalized growth,"S. cerevisiae deletion strains, locus YGR040W, strain KSS1, hits give low values",0.933
same,normalized growth,"S. cerevisiae deletion strains, locus YGR052W, strain FMP48, hits give low values",0.906
same,normalized growth,"S. cerevisiae deletion strains, locus YGR092W, strain DBF2, hits give low values",0.898
same,normalized growth,[2],0.893
same,normalized growth,"S. cerevisiae deletion strains, locus YHR079C, strain IRE1, hits give low values",0.864
same,normalized growth,"S. cerevisiae deletion strains, locus YHR082C, strain KSP1, hits give low values",0.905
same,normalized growth,"S. cerevisiae deletion strains, locus YHR205W, strain SCH9, hits give low values",0.51 (active)
same,normalized growth,"S. cerevisiae deletion strains, locus YIL147C, strain SLN1, hits give low values",0.994
same,normalized growth,"S. cerevisiae deletion strains, locus YJL095W, strain BCK1, hits give low values",0.91
same,normalized growth,"S. cerevisiae deletion strains, locus YJL128C, strain PBS2, hits give low values",0.843
same,normalized growth,"S. cerevisiae deletion strains, locus YJL157C, strain FAR1, hits give low values",0.888
same,normalized growth,"S. cerevisiae deletion strains, locus YJR016C, strain ILV3, hits give low values",1
same,normalized growth,"S. cerevisiae deletion strains, locus YJR066W, strain TOR1 (second series), hits give low values",0.858
same,normalized growth,"S. cerevisiae deletion strains, locus YJR066W, strain TOR1, hits give low values",1.01
same,normalized growth,"S. cerevisiae deletion strains, locus YKL048C, strain ELM1, hits give low values",0.867
same,normalized growth,"S. cerevisiae deletion strains, locus YKL067W, strain YNK1, hits give low values",0.844
same,normalized growth,"S. cerevisiae deletion strains, locus YKL101W, strain HSL1, hits give low values",0.79
same,normalized growth,"S. cerevisiae deletion strains, locus YKL193C, strain SDS22, hits give low values",0.987
same,normalized growth,"S. cerevisiae deletion strains, locus YKL203C, strain TOR2, hits give low values",1.01
same,normalized growth,"S. cerevisiae deletion strains, locus YLR113W, strain HOG1, hits give low values",0.733 (active)
same,normalized growth,"S. cerevisiae deletion strains, locus YLR133W, strain CKI1, hits give low values",0.826
same,normalized growth,"S. cerevisiae deletion strains, locus YLR403W, strain SFP1, hits give low values",0.905
same,normalized growth,"S. cerevisiae deletion strains, locus YML070W, strain DAK1, hits give low values",0.856
same,normalized growth,"S. cerevisiae deletion strains, locus YMR001C, strain CDC5, hits give low values",0.992
same,normalized growth,"S. cerevisiae deletion strains, locus YMR205C, strain PFK2 (second series), hits give low values",0.793
same,normalized growth,"S. cerevisiae deletion strains, locus YMR277W, strain FCP1, hits give low values",0.989
same,normalized growth,"S. cerevisiae deletion strains, locus YNL006W, strain LST8, hits give low values",0.994
same,normalized growth,"S. cerevisiae deletion strains, locus YNL020C, strain ARK1, hits give low values",0.818
same,normalized growth,"S. cerevisiae deletion strains, locus YNL161W, strain CBK1, hits give low values",0.983
same,normalized growth,"S. cerevisiae deletion strains, locus YNL183C, strain NPR1, hits give low values",0.815
same,normalized growth,"S. cerevisiae deletion strains, locus YNL207W, strain RIO2, hits give low values",0.982
same,normalized growth,"S. cerevisiae deletion strains, locus YNL222W, strain SSU72, hits give low values",0.994
same,normalized growth,"S. cerevisiae deletion strains, locus YNL307C, strain MCK1 (second series), hits give low values",0.805
same,normalized growth,"S. cerevisiae deletion strains, locus YOL078W, strain AVO1, hits give low values",0.997
same,normalized growth,"S. cerevisiae deletion strains, locus YOL136C, strain PFK27, hits give low values",0.772
same,normalized growth,"S. cerevisiae deletion strains, locus YOR061W, strain CKA2, hits give low values",0.856
same,normalized growth,"S. cerevisiae deletion strains, locus YOR119C, strain RIO1, hits give low values",1
same,normalized growth,"S. cerevisiae deletion strains, locus YOR231W, strain MKK1, hits give low values",0.843
same,normalized growth,"S. cerevisiae deletion strains, locus YOR329C, strain SCD5, hits give low values",0.984
same,normalized growth,"S. cerevisiae deletion strains, locus YPL031C, strain PHO85, hits give low values",0.952
same,normalized growth,"S. cerevisiae deletion strains, locus YPL153C, strain RAD53, hits give low values",0.909
same,normalized growth,"S. cerevisiae deletion strains, locus YPL204W, strain HRR25, hits give low values",0.941
same,normalized growth,"S. cerevisiae deletion strains, locus YPL209C, strain IPL1, hits give low values",0.994
same,normalized growth,"S. cerevisiae deletion strains, locus YPL256C, strain CLN2, hits give low values",0.832 (active)
same,normalized growth,"S. cerevisiae deletion strains, locus YPR025C, strain CCL1, hits give low values",1
same,normalized growth,"S. cerevisiae deletion strains, locus YPR106W, strain ISR1, hits give low values",0.929
same,normalized growth,"S. cerevisiae deletion strains, locus YPR111W, strain DBF20, hits give low values",0.925
same,normalized growth,"S. cerevisiae deletion strains, strain NNK1, hits give low values",0.909
same,normalized growth,"S. cerevisiae deletion strains, strain TSCII, hits give low values",0.979
O=[N+]([O-])c1ccc(N2CCCN(C(=S)Nc3ccc(Cl)cc3Cl)CC2)nc1,normalized growth,[3],0.966
same,normalized growth,[4],0.96
same,normalized growth,[5],0.956
same,normalized growth,[1],0.942
same,normalized growth,[6],0.979
same,normalized growth,[7],0.886
same,normalized growth,[8],0.912
same,normalized growth,[9],0.961
same,normalized growth,"S. cerevisiae deletion strains, locus YGR229C, strain SMI1, hits give low values",0.989
same,normalized growth,[2],0.422 (active)
same,normalized growth,[10],0.906 (active)
same,normalized growth,[11],0.984
same,normalized growth,[12],0.937
same,normalized growth,[13],0.628 (active)
same,normalized growth,[14],0.96
same,normalized growth,[15],0.543 (active)
same,normalized growth,[16],0.686 (active)
same,normalized growth,[17],0.932
same,normalized growth,[18],0.982
same,normalized growth,[19],0.433 (active)
same,normalized growth,[20],0.98
same,normalized growth,[21],0.831 (active)
same,normalized growth,[22],0.98
same,normalized growth,[23],0.8 (active)
same,normalized growth,"S. cerevisiae deletion strains, locus YOL006C, strain TOP1, hits give low values",0.831
same,normalized growth,[24],0.928
same,normalized growth,[25],0.866
same,normalized growth,[26],0.337 (active)
CSC(=NC#N)N1CCN(c2ccc([N+](=O)[O-])cn2)CC1,normalized growth,[3],0.997
same,normalized growth,[4],1.01
same,normalized growth,[5],1
same,normalized growth,[1],1.02
same,normalized growth,[6],0.987
same,normalized growth,[7],1.07
same,normalized growth,[8],0.957
same,normalized growth,[9],0.996
same,normalized growth,[2],0.958
same,normalized growth,[10],0.991
same,normalized growth,"S. cerevisiae deletion strains, locus YJL187C, strain SWE1, hits give low values",0.993
same,normalized growth,[11],1.01
same,normalized growth,[12],1.01
same,normalized growth,[13],0.986
same,normalized growth,[14],0.989
same,normalized growth,[15],0.933
same,normalized growth,[16],0.978
same,normalized growth,[17],0.966
same,normalized growth,[18],0.996
same,normalized growth,"S. cerevisiae deletion strains, locus YMR263W, strain SAP30, hits give low values",1.01
same,normalized growth,[19],1.1
same,normalized growth,[20],1
same,normalized growth,[21],0.978
same,normalized growth,[22],0.99
same,normalized growth,[23],0.954
same,normalized growth,[24],1.08
same,normalized growth,[25],0.99
same,normalized growth,[26],1.09
same,normalized growth,"S. cerevisiae strains, strain wild type, hits give low values",0.983
